# PubChem BioAssay AID687022 (Broad Institute, 2013)
# About 360 (36%) of roughly 1,000 compounds were called active. These entries were drawn from the full list. A number with no mark means an inactive call.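 Rule for the calls: active = Fitted curve of melting temperature shift crosses the 1.0 threshold at or below the sample's highest valid tested concentration; inconclusive = Flat fit with activity 30 to 70, or invalid fit; inactive = Opposite direction, flat within 30, or no crossing.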
# Target: Fibroblast growth factor 22 (Homo sapiens) (UniProt Q9HCT0)
# Test: FGF22 ligand-induced thermal stabilization – biophysical, thermal shift, cherry-pick, FGF22 synaptogenesis inhibitor project, dose response (AID 687022); note: reference of the scale not given here
# Conditions: recombinant FGF22 thermal shift, SYPRO orange melting; series mostly up to 38 µM; Tm shift activity: at the top concentration
# Chain of Fibroblast growth factor 22 (Homo sapiens) (Q9HCT0 whole entry, looked up): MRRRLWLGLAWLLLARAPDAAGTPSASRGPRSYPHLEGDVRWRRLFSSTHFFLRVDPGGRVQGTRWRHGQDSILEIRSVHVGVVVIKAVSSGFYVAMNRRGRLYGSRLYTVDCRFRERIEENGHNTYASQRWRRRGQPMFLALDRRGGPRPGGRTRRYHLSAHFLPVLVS
row,SMILES,Tm shift activity
1,O=C(N[C@@H]1C=C[C@@H](CC(=O)N2CCCCC2)O[C@@H]1CO)c1cccc(F)c1,-0.288% [at 42 µM]
2,O=C(c1ccccc1F)N1CC(=O)N2[C@@H](CO)[C@H](c3ccc(-c4ccc(F)cc4)cc3)[C@@H]2C1,-1.1% [at 42 µM]
3,Cc1ccccc1-c1ccccc1[C@@H]1[C@@H](C#N)N(C(=O)c2ccccc2)[C@H]1CO,-0.262%
4,CCOC(=O)[C@]12CCCC=C1N(Cc1ccccc1)C(=O)[C@H](CC(=O)NCC1CCCCC1)C2,0.402%
5,O=C(Nc1ccc2c(c1)OCO2)c1cnn2cccnc12,-0.154%
6,C[C@H]1CN([C@@H](C)CO)C(=O)c2cc(NC(=O)CCC(F)(F)F)ccc2O[C@H]1CN(C)CC1CC1,-0.033% [at 10 µM]
7,C[C@H]1CN([C@@H](C)CO)C(=O)c2cc(NS(=O)(=O)c3ccccc3)ccc2O[C@@H]1CN(C)C,-0.047%
8,C[C@H](CO)N1C[C@H](C)[C@H](CN(C)S(=O)(=O)c2ccc(F)cc2)Oc2ccc(NC(=O)c3ccncc3)cc2C1=O,-0.057%
9,COc1cccc(NC(=O)OCCN2CCN(Cc3ccccc3)CCC2=O)c1,0.08%
10,O=C(Cn1[nH]c(=O)c2ccccc2c1=O)Nc1cccnc1,0.021%
11,COc1ccc(Br)cc1S(=O)(=O)Nc1ncccc1C,-0.096%
12,Cc1cccnc1NC(=O)CCCN1C(=O)c2ccccc2C1=O,0.14%
13,Cc1ccc(-c2ccc([C@@H]3[C@@H](CO)N4C(=O)CN(C(=O)c5ccc(F)cc5)C[C@H]34)cc2)cc1,14.5%
14,Cc1cc(C(=O)O/N=C(\N)c2ccncc2)ccc1[N+](=O)[O-],-0.188%
15,Cc1ccc(-n2c(O)c(C=NC3CCS(=O)(=O)C3)c3ccccc3c2=O)cc1C (centres undefined),-0.046%
16,COCC(=O)NC[C@H]1[C@H](c2ccc(C3=CCCC3)cc2)[C@@H](CO)N1C(C)=O,-0.131% [at 42 µM]
17,C[C@H]1CN([C@@H](C)CO)C(=O)c2cc(NC(=O)Cc3ccccc3)ccc2O[C@H]1CN(C)Cc1ccc2c(c1)OCO2,-0.068%
18,COc1cc(OC)cc(C(=O)Nc2nc3ccc(S(C)(=O)=O)cc3s2)c1,0.771%
19,Cc1ccc(S(=O)(=O)Nc2ccc3c(c2)C(=O)N([C@@H](C)CO)C[C@@H](C)[C@@H](CN(C)C)O3)cc1,-0.078%
20,C[C@@H]1CN([C@H](C)CO)S(=O)(=O)c2ccc(C#CC3CC3)cc2O[C@H]1CN(C)C(=O)c1ccncc1,-0.481%
21,CC(C)(CNCc1ccccc1)NS(=O)(=O)c1ccc(Cl)cc1,-0.043%

row,SMILES,Tm shift activity
1,CCCCNC(=O)c1onc(CSc2ccc(C(C)C)cc2)c1C(=O)O,0.765% [at 5 µM]
2,Cc1noc(C)c1S(=O)(=O)N(C)C[C@H]1Oc2ccc(NS(=O)(=O)c3cccs3)cc2C(=O)N([C@@H](C)CO)C[C@H]1C,-0.774%
3,COc1ccc(Nc2nnc(-c3ccncc3)s2)cc1Cl,0.068%
4,CO[C@H](CN(C)S(=O)(=O)c1cccc(Cl)c1)[C@H](C)CN([C@@H](C)CO)S(=O)(=O)c1cccc(Cl)c1,0.223% [at 42 µM]
5,C[C@@H]1CN([C@@H](C)CO)C(=O)c2cccc(NC(=O)C3CC3)c2O[C@H]1CN(C)Cc1ccncc1,0.078%
6,O=C(C[C@@H]1C=C[C@H](NC(=O)Nc2cc(F)ccc2F)[C@H](CO)O1)Nc1ccc(-c2ccccc2)cc1,0.09%
7,CCC(=O)N(NC1=NS(=O)(=O)c2ccccc21)S(=O)(=O)c1ccc(C)cc1,-0.105%
8,CC(C)(C)NC(=O)CN(C(=O)CNS(=O)(=O)c1ccc(Cl)cc1)c1ccc2c(c1)OCCO2,-0.101%
9,O=[N+]([O-])c1cccc(S(=O)(=O)Nc2ccc(S(=O)(=O)Nc3nccs3)cc2)c1,-0.075%
10,O=[N+]([O-])c1ccc(Cl)c(S(=O)(=O)Nc2ccc(S(=O)(=O)N3CCOCC3)cc2)c1,-0.245%
11,CC(=O)c1ccc(NS(=O)(=O)c2ccc(N)cc2)cc1,-0.172%
12,CC(=O)c1sc(NC(=O)c2cc(=O)c3ccccc3o2)nc1C,0.254%
13,CCOc1ccc(N(CC(=O)NCCSc2ccccn2)S(=O)(=O)c2ccc(Cl)cc2)cc1,-0.149%
14,N#C[C@@H]1[C@H](c2ccc(-c3cccnc3)cc2)[C@H](CO)N1C(=O)Nc1ccc(F)cc1,-0.106% [at 42 µM]
15,CC(C)C#Cc1cnc2c(c1)C(=O)N([C@H](C)CO)C[C@H](C)[C@H](CN(C)C(=O)c1cnccn1)O2,-0.112% [at 42 µM]
16,Cc1noc(C)c1NC(=O)Nc1ccc2c(c1)CC(=O)N([C@@H](C)CO)C[C@H](C)[C@@H](CN(C)Cc1ccc3c(c1)OCO3)O2,-0.148%
17,CC(C)NC(=O)Nc1ccc2c(c1)C(=O)N([C@H](C)CO)C[C@H](C)[C@@H](CN(C)C(=O)NC(C)C)O2,0.003%
18,COc1cccc(NC(=O)N2C[C@H](O)COC[C@@H]3O[C@@H](CC(=O)NC4CCC4)CC[C@H]32)c1,-0.128%
19,CSc1ccc(C(=O)NCC2CCN(C(=O)C(=O)c3cc4ccccc4o3)CC2)cc1,-1.12%
20,COc1ccc(CCNS(=O)(=O)CCNC(=O)c2ccc3c(c2)OCO3)cc1,-0.261%
21,C/C(CC(=O)Nc1cccc(Cl)c1Cl)=N\NC(=O)C(=O)NC1CCCCC1,0.278%

row,SMILES,Tm shift activity
1,O=C(CC1CC1)N1CC2(C1)[C@H](c1ccccc1)[C@H](CO)N2C(=O)c1cnccn1,-0.016% [at 42 µM]
2,COCC(=O)Nc1ccc2c(c1)OC[C@@H](C)N(C)C[C@H](C)[C@@H](OC)CN(C)C2=O,0.133%
3,Cc1ccc(N(C(=O)c2csnn2)C(C(=O)NC2CCCC2)c2ccccn2)c(C)c1 (centres undefined),0.564%
4,O=C(C1CCCC1)N1CC2(C1)[C@H](c1ccccc1)[C@@H](CO)N2CC1CC1,-0.131% [at 42 µM]
5,C[C@H]1CN([C@@H](C)CO)C(=O)c2cc(C3=CCCC3)cnc2O[C@H]1CN(C)C(=O)CN(C)C,0.046%
6,Cc1cc(C(=O)Nc2cccc3c2O[C@@H](CN(C)C(=O)NC2CCCCC2)[C@@H](C)CN([C@H](C)CO)C3=O)n(C)n1,-0.109%
7,Nc1n[nH]c(=S)n1/N=C1/C(=O)Nc2ccccc21,-1.04% [at 19.5 µM]
8,Cc1ccc(NC(=O)COC(=O)Cn2cnc3c2c(=O)n(C)c(=O)n3C)cc1F,-1.53%
9,O=C(COC(=O)CCCOc1ccc(Cl)cc1Cl)NCc1ccccc1,-0.091%
10,O=C(NCC[C@@H]1CC[C@@H](NS(=O)(=O)c2ccccc2)[C@@H](CO)O1)c1ccc2c(c1)OCO2,-1.36% [at 42 µM]
11,COCC(=O)N(C)C[C@@H]1Oc2cc(C#C[C@H](C)O)ccc2S(=O)(=O)N([C@@H](C)CO)C[C@H]1C,-0.017% [at 42 µM]
12,CC(C)(CNS(=O)(=O)c1ccc2c(c1)OCCO2)N1CCOCC1,-0.045%
13,Cn1c(=O)[nH]c(=O)c2c1nc(SCC(O)CO)n2CCCc1ccccc1 (centres undefined),-0.205%
14,Cc1[nH]c2ccccc2c1C(=O)C(=O)NCCOc1ccccc1,0.288%
15,O=[N+]([O-])c1ccc(/C=N/Nc2ccc3ccccc3c2)o1,-0.355%
16,CCOC(=O)[C@@H]1[C@H]2COc3cc(OC)ccc3[C@H]2N2C(=O)N(c3ccc(C)cc3)C(=O)[C@]12C,-0.261%
17,C[C@H](CO)N1C[C@H](C)[C@@H](CN(C)C(=O)Nc2cccc3ccccc23)Oc2c(NS(C)(=O)=O)cccc2C1=O,-0.1% [at 42 µM]
18,C[C@H]1CN([C@@H](C)CO)C(=O)c2cc(NC(=O)c3ccncc3)ccc2O[C@@H]1CN(C)S(=O)(=O)c1cn(C)cn1,0.122%
19,C[C@H]1CN([C@@H](C)CO)C(=O)c2cc(NS(=O)(=O)c3ccccc3)ccc2O[C@@H]1CN(C)Cc1ccc(C(=O)O)cc1,-0.154%
20,CCCCn1cnc2c(SCc3cccc(F)c3)nc(N)nc21,-0.433%
21,O=C(COc1ccccc1)NCC(=O)NC1CCCCC1,0.061%

row,SMILES,Tm shift activity
1,O=C(C[C@@H]1CC[C@@H](NC(=O)Nc2cc(F)ccc2F)[C@H](CO)O1)NCCCN1CCOCC1,0.042% [at 42 µM]
2,CCOC(=O)Cn1c2ccccc2n2nc(CCC(=O)O)c(=O)nc12,-0.267%
3,COCC(=O)N1C[C@@H]2[C@H](c3ccccc31)[C@H](CO)N2C(=O)c1ccccc1F,0.006% [at 42 µM]
4,COc1ccccc1S(=O)(=O)N(C)C[C@@H]1Oc2cc(C#CCC(C)C)ccc2S(=O)(=O)N([C@@H](C)CO)C[C@H]1C,0.178% [at 42 µM]
5,O=C(C[C@H]1C[C@@H]2c3cc(NC(=O)NC4CCCC4)ccc3O[C@@H]2[C@H](CO)O1)NCc1ccc2c(c1)OCO2,-0.035%
6,CCCNC(=O)COCc1cc(-c2ccc3c(c2)OCO3)on1,0.027%
7,O=C(COC(=O)CSc1ccc([N+](=O)[O-])cc1)NCCC1=CCCCC1,-0.227%
8,O=C(NCC[C@@H]1CC[C@H](NC(=O)C2CCOCC2)[C@H](CO)O1)Nc1ccc(Cl)cc1,0.002% [at 42 µM]
9,Cc1nn(-c2ccccc2)c(Cl)c1/C=N/NC(=O)c1cccnc1,-0.238%
10,COc1ccc(NS(=O)(=O)c2cccc(C(=O)NN=Cc3ccc(OC)c(O)c3)c2)cc1,-0.26%
11,O=C(N/N=C/c1c[nH]c2ccccc12)c1ccc2c(c1)OCCO2,-0.175%
12,Cc1c(/C=N\NC(=O)c2cccc(F)c2)cnn1C,-0.081%
13,COc1ccc(/C=N/NC(=O)c2cccc([N+](=O)[O-])c2)cc1OC,0.04%
14,CC(=O)Nc1ccc(C(=O)N/N=C/c2cc(Br)cc(Br)c2O)cc1,0.474%
15,CC1CC(CC(=O)NC(=S)Nc2ccccc2Cl)C(=O)O1 (centres undefined),-0.235%
16,CNC[C@H]1Oc2ccc(NC(=O)Cc3cn(C)c4ccccc34)cc2C(=O)N([C@H](C)CO)C[C@H]1C,-0.055% [at 42 µM]
17,COc1ccc(S(=O)(=O)N(C)C[C@@H]2Oc3ccc(NC(=O)Nc4ccccc4)cc3CC(=O)N([C@H](C)CO)C[C@@H]2C)cc1,-0.087% [at 42 µM]
18,CC(=O)Oc1ccc(C(=O)Nc2ccccc2C(=O)N2CCCCC2)cc1,-0.094%
19,COc1ccccc1C(=O)NNC(=O)c1ccc(NC(=O)c2ccccc2)cc1,0.273%
20,CCCN(C)C[C@H]1Oc2cc(C#Cc3cccnc3)ccc2S(=O)(=O)N([C@H](C)CO)C[C@@H]1C,0.518%
21,C[C@@H]1CN([C@@H](C)CO)C(=O)c2cccc(NC(=O)c3ccc(-c4nccs4)cc3)c2O[C@@H]1CN(C)C,0.253%
